# Screening data as filed in PubChem.
# A549 tox: counter-screen for Nrf2 inhibitors: cytotoxicity in A549 cells | A549 ARE-Fluc cells, CellTiter-Fluor viability, 18-24 h | Potency, µM (doses to about 46 µM), without a hit: at the top dose activity change, negative = cytotoxicity, usual class: inhibitors | actives 0.16% (n = 390,000) | AID 504648; note: potency is the fitted concentration of half-maximal effect; % is set by controls: 0 for no effect and ±100 for the full control effect
#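 Cytotoxicity counterscreen: CellTiter-Fluor fluorescence was measured in A549 ARE_Fluc cells after 18-24 h of compound exposure in a concentration series. The subsequent BugLite luminescent read reports ARE-luciferase activity.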
# ALOX12 inh: ALOX12 (human) lipoxygenase inhibition. AID 1671190. actives 1.1% (n = 580,000). P18054. Potency, µM (top dose mostly 108 µM), for the others: at the highest dose activity change, negative = inhibition, most hits filed as inhibitors. purified 12hLO, xylenol orange hydroperoxide absorbance; note: potency is the fitted concentration of half-maximal effect; % is set by controls: 0 for no effect and ±100 for the full control effect
#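 Hydroperoxide product was detected by ferrous iron/xylenol orange as the 573 to 405 nm absorbance ratio. Arachidonic acid at 40 uM (final) was turned over for 30 min at room temperature by 150 nM human 12hLO, pH 7.0 Hepes buffer, after 15 min compound preincubation.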
# IDH1 R132H inh: blocks human mutant IDH1 R132H enzyme | IDH1-R132H enzyme, NADPH consumption, diaphorase/resazurin fluorescence | Potency, µM (highest dose often 76.6 µM), without a hit: top-dose activity change, negative = inhibition, most hits filed as inhibitors | actives 0.093% (n = 390,000) | AID 602179; note: potency is the fitted concentration of half-maximal effect; % is set by controls: 0 for no effect and ±100 for the full control effect; nearly all actives have a fitted effect of over 65% in size
# Target sequence (O75874 whole entry R132H, stated change not applied): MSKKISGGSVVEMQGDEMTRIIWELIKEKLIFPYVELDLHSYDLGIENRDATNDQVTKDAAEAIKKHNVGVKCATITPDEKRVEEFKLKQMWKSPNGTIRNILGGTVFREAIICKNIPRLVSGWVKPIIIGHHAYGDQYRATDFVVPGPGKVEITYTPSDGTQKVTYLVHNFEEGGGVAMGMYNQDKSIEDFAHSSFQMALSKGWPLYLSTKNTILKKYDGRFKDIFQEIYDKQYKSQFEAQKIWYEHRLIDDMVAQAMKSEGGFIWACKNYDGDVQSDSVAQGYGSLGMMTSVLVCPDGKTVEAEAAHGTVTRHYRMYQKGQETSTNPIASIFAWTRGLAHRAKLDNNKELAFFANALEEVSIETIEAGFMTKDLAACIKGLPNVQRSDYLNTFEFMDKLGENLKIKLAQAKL
#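 IDH1-R132H (0.5 ug/mL dispensed) in pH 7.5 Tris buffer was preincubated 30 min with compound, then given a substrate mix of 0.016 mM NADPH and 2 mM alpha-KG for 80 min at room temperature; remaining NADPH was read by diaphorase/resazurin fluorescence.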
# Nrf2 ARE act: activators of Nrf2 (ARE) signaling | Potency, µM (series often up to 46.1 µM), inactives show at the top dose activation, usual class: activators | actives 0.31% (n = 410,000) | AID 624171 | AREc32 ARE-luciferase reporter (MCF7-derived line), luminescence, 24 h; note: potency is the fitted concentration of half-maximal effect; % of control where 0% means no effect; nearly all actives have a fitted effect of over 65% in size
#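 ARE-driven firefly luciferase activity in AREc32 cells measured after a 24 hr compound exposure at 37 deg C, using Steady-Glo reagent and a 30 min room-temperature hold.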
# LDHA block: blocks human lactate dehydrogenase A; P00338; activity change, % (values are at about 110 or 230 µM); purified LDHA, NADH/diaphorase-resazurin fluorescence; active compounds read low; actives 0.15% (n = 480,000); in the data active = activity change below about -30%; inconclusive = mostly about -25% to -30%;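 note: plate controls were DMSO wells for no effect and wells without enzyme for full effect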
#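 Resorufin fluorescence (ex540/em590), read at 0 and 20 min after diaphorase/resazurin addition, reports the NADH left after a 5 min room-temperature reaction of 2 nM human LDH5 with 0.06 mM NADH and 0.2 mM pyruvate.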
# Nrf2 inh: inhibitors of Nrf2 signaling; actives 2.1% (n = 360,000); Potency, µM (top dose mostly 46 µM), for inactives: at the highest dose activity change, negative = inhibition, actives largely listed as inhibitors; A549 ARE-Fluc reporter, luciferase luminescence, 18-24 h; AID 504444; note: potency is the fitted concentration of half-maximal effect; % is set by controls: 0 for no effect and ±100 for the full control effect; nearly all actives have a fitted effect of over 60% in size
#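 A549 ARE_Fluc cells, 5000/well, 5% FBS OPTI-MEM; compounds in dose-response, 18-24 h at 37 °C/5% CO2; CellTiter-Fluor viability read (Ex 405/Em 525), then BugLite luciferase luminescence = Nrf2 activity.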
# Starred values were filed as active, the others as inactive; u = inconclusive; x = no result given; [ ] = dose if it differs, or a comment. This is a sample that favours compounds with a hit; in the whole collection about 2.7% have one here. Unless noted, calls come from the whole dose curve; as a rule, active = well fitted curve in the direction sought with a large enough effect; inconclusive = small, poorly fitted or top-dose-only effect, or another doubt; inactive = no such curve, though single readings can be large; an effect the other way counts as inactive or inconclusive.
SMILES,A549 tox,ALOX12 inh,IDH1 R132H inh,Nrf2 ARE act,LDHA block,Nrf2 inh
CCCCOc1ccc(C(C)=O)cc1Cc1c(O)[nH]c(=S)[nH]c1=O,1%,13%,-5%,0%,2,2%
COC(=O)C(O)(c1ccc(N=Cc2ccccc2O)c(C)c1)C(F)(F)F (stereo not given),-8%,12%,0%,0%,-1,12%
CN(C(=O)CSc1nc2ccc(NC(=O)COc3ccc(Cl)cc3)cc2s1)c1ccccc1,-18%,0%,-3%,2%,-2,15µM*
CCCC1COC(Cn2cncn2)(c2ccc(Cl)cc2Cl)O1 (stereo not given),3%,-1%,10%,-1%,-2,-6%
CN1CCCC12Cc1ccccc1CN(C(=O)Cc1cccc(Cl)c1)C2 (stereo not given),x,8%[6.33 µM],x,x,x,x
COCCNC(=O)c1c(NC(=O)c2ccc(Br)o2)n(Cc2ccccc2)c2nc3ccccc3nc12,0%,1%,-11%,0%,0,-9%
O=C1NC(=O)N(c2ccc(Cl)cc2)C(=O)/C1=C\c1ccc(Sc2nc3ccccc3[nH]2)o1,-12%,8.9µM*,-9%,1%,-76*,-1%
CCN1CCCCC12Cc1ccccc1CN(C(=O)Cc1ccccc1)C2 (stereo not given),x,6.3µM*,x,x,x,x
CCN(CC)C(=O)c1ccc(NC(=O)CCn2nc(-c3ccc(Cl)cc3)c3ccccc3c2=O)cc1,-15%,-24%,12%,-1%,3,26µM*
CC(=O)OC1CCC2(C)C(CCC3C4CC(N5CC5)C(C(C)=O)C4(C)CC(=O)C32)C1 (stereo not given),15µM*,-20%,11%,16%,-5,8%
O=C1NC(=O)C(=Cc2cccc(OCCOc3ccccc3)c2)C(=O)N1,-1%,u,-3%,0%,-31*,u
CC(=O)c1cccc(NC(=O)OC[C@H]2C[C@@H]3CCN2C[C@@H]3c2cc(C3CCCC3)nc(C)n2)c1,x,-2%,x,x,x,x
CCCc1cnc(C)nc1N1CCC2(CC1)CNC(C(=O)O)C2 (stereo not given),x,-3%,x,x,x,x
CC1CCN(C(CC(=O)c2ccccc2)C(=O)c2ccccc2)CC1 (stereo not given),-4%,8.9µM*,1%,1%,2,u
Cc1sc2c(c1C)C(c1ccc(C(C)(C)C)cc1)=NCC(=O)N2CC(=O)Nc1nccs1,-24%,0%,-6%,0%,1,12µM*
COc1cccc(-n2cnc3sc(-c4ccccc4)cc3c2=O)c1,2%,10%,-3%,0%,-3,u
C[C@H](CO)N1C[C@H](C)[C@@H](CN(C)Cc2ccc(-c3ccccc3)cc2)Oc2c(NC(=O)c3ccncc3)cccc2C1=O,-19%,u,-20%,0%,-1,21µM*
COc1ccc(Cc2c(O)[nH]c(=S)[nH]c2=O)cc1,-4%,28µM*,-13%,0%,0,u
CCOc1cc(CNCCc2cccc(F)c2)ccc1OC,-4%,u,-7%,0%,-18,-3%
COc1ccc(OCC(=O)N2CCN(Cc3nc4cc([N+](=O)[O-])ccc4n3C)CC2)cc1,-20%,0%,-3%,6%,1,23µM*
CC(C)CCNC(=O)c1c(N)n(Cc2ccc3c(c2)OCO3)c2nc3ccccc3nc12,16µM*,0%,-3%,0%,10,21µM*
Cc1ccnc(NS(=O)(=O)c2ccc(N=Cc3c(O)n(C)c(=O)n(C)c3=O)cc2)n1,-5%,5µM*,3%,3%,-3,-13%
CN1CCN(C(=O)Cc2c[nH]c3ncc(-c4ccc(Cl)cc4)cc23)CC1,x,-27%[176 µM],x,x,x,x
C[N+]1(C)C2CC[C@H]1CC(OC(=O)C(CO)c1ccccc1)C2 (stereo not given in full),3%,-8%,9%,-1%,-2,9%
COCCn1c(C)cc(C(=O)NC2CCc3nnc(C4CC4)n3CC2)c1C (stereo not given),x,21%,x,x,x,x
SMILES,A549 tox,ALOX12 inh,IDH1 R132H inh,Nrf2 ARE act,LDHA block,Nrf2 inh
C=C1C(=O)O[C@H]2[C@H]1[C@H](OC(=O)CC(=O)O[C@@H]1C[C@@H](C)[C@@H]3C=CC(=O)[C@@]3(C)[C@H]3OC(=O)C(=C)[C@H]13)C[C@@H](C)[C@H]1C=CC(=O)[C@]12C,-6%,u,13%,u,-1,9%
C=CCN1C(=O)/C(=C/c2ccc(Br)s2)C(=O)NC1=S,-5%,5.6µM*,-10%,4%,-5,-3%
COc1ccc2c(c1)C1(CCN(C(=O)c3cccc(F)c3)C1)C(=O)N2C (stereo not given),x,-5%,x,x,x,x
CC(C)(C)c1ccc(O)c(N=Cc2c(O)ccc3ccccc23)c1,u,7.9µM*,13%,5%,8,u
CC1=Nc2ccccc2/C1=C/c1c(O)[nH]c(=O)[nH]c1=O,-11%,28µM*,1%,4%,0,-26%
COc1cc([N+](=O)[O-])c2ncccc2c1[N+](=O)[O-],x,x,x,-1%,8,x
CSCC(=O)N1CC(CO)C2(CCNCC2)C1 (stereo not given),x,0%,x,x,x,x
Cc1ccc(/C=C2\C(=O)NC(=O)N(Cc3ccccc3Cl)C2=O)o1,0%,32µM*,-7%,-1%,-2,u
Cn1nc(-c2ccccc2)nc2c(=O)n(C)c(=O)nc1-2,3.7µM*,x,x,x,25,2.6µM*
Clc1cccc(CNCCc2c[nH]c3ccccc23)c1,0%,4.5µM*,-9%,4%,-15,-3%
CC(=O)N1CCN(c2ccc(OC[C@H]3CO[C@](Cn4ccnc4)(c4ccc(Cl)cc4Cl)O3)cc2)CC1,-1%,u,7%,11%,5,18µM*
CC[C@H]1CN2CC[C@H]1C[C@@H]2CN(Cc1ccc(SC)cc1)Cc1ccc(SC)cc1,x,-24%[176 µM],x,x,x,x
CN1C(=O)C2(CCN(Cc3cccnc3)C2)c2ccccc21 (stereo not given),x,38%[176 µM],x,x,x,x
CCOc1ccc(CCNC(=O)c2cc3c(-c4cccc(OC)c4)nn(C)c3s2)cc1OCC,-8%,-4%,-19%,-1%,-10,18µM*
CC(C)(C)n1ncc2c(=O)n(Cc3cccc(Cn4cnc5c(cnn5C(C)(C)C)c4=O)c3F)cnc21,u,-19%,x,3%,-9,5.2µM*
